Cruzain inh Det: cruzain (T. cruzi) inhibition with detergent; P25779; purified cruzain, Z-FR-AMC fluorescence, 0.01% Triton; Potency, µM, for the others: max response, negative = inhibition, actives largely listed as inhibitors; 0.43% of 200,000 active; AID 1478;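 note: plate controls were neutral wells for no effect and buffer without enzyme for full effect; nearly all actives have a fitted effect of over 40% in size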
Target sequence (P25779 123-467 limits assumed): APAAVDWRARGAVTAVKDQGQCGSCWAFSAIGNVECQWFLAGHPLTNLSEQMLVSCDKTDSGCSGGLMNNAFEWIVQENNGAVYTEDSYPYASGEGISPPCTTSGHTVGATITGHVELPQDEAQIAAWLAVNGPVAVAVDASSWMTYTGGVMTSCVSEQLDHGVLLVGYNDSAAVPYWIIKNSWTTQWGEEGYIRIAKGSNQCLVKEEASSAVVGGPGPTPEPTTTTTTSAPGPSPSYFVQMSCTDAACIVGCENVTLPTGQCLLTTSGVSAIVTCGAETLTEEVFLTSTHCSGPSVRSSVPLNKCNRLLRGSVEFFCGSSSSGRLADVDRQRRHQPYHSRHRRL
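Cruzain (1.5 nM) preincubated 15 min at RT with compound in 100 mM sodium acetate pH 5.5, 5 mM DTT, 0.01% Triton X-100. Reaction started with 2 uM Z-FR-AMC; AMC fluorescence (ex 360/em 450 nm) change over 60 s gave rate.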
Cruzain inh noDet: cruzain (T. cruzi) inhibition without detergent | purified cruzain, Z-FR-AMC fluorescence, no detergent | Potency, µM, inactives show max response, negative = inhibition, most hits filed as inhibitors | 2.3% of 200,000 active | AID 1476;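 note: plate controls were enzyme without inhibitor for no effect and buffer without enzyme for full effect; nearly all actives have a fitted effect of over 40% in size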
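Detergent-free condition (0.00005% Triton X-100) in acetate buffer pH 5.5 with DTT. 1.5 nM enzyme and compound were pre-mixed 15 min, then 2 uM Z-FR-AMC substrate added; reaction progress from fluorescence change between first and third reads (60 s).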
Giardia FBPA inh: blocks Giardia fructose-bisphosphate aldolase activity; 0.71% of 290,000 active; A8B2U2; purified Giardia FBPA; Potency, µM (doses to about 59.6 µM), for inactives: at the highest dose activity, negative = inhibition, usual class: inhibitors; note: nearly all actives have a fitted effect of over 55% in size
Target sequence (A8B2U2 whole entry, looked up): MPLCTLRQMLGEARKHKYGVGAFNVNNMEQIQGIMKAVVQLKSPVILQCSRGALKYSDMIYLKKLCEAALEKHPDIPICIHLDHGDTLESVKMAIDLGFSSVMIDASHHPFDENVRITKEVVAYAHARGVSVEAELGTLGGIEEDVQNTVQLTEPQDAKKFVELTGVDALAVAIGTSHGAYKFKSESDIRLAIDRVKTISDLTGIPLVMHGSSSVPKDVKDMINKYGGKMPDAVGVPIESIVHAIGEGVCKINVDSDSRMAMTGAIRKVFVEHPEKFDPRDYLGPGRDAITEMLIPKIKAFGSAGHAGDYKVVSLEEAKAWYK
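40 nM FBPA preincubated 10 min at RT with compound (up to 57.5 uM final), then substrate plus GAPDH/TPI/NAD/arsenate coupling and diaphorase/resazurin added. Fluorescence read after 20 min at RT, 525/598 nm.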
* marks the source's active call; other numbers are inactive results; u = inconclusive; x = no result shown; [ ] = remark or other dose. Only a selection was taken, and hits are over-represented in it overall. Calls come from the whole dose curve; as a rule, active = well fitted curve in the direction sought with a large enough effect; inconclusive = small, poorly fitted or top-dose-only effect, or another doubt; inactive = no such curve, though single readings can be large; an effect the other way counts as inactive or inconclusive. Unless noted, % is set by controls: 0 for no effect and ±100 for the full control effect; potency is the fitted concentration of half-maximal effect.

SMILES | Cruzain inh Det | Cruzain inh noDet | Giardia FBPA inh
C/C=C1\CC2C=CC1C2 (stereo not given) | 1% | -3% | x
CCCn1c(=O)c2ccccc2n2c(SCc3nc4ccccc4s3)nnc12 | 2% | 13µM* | 1%
Cc1cccc(NC(=S)NC(NC(=O)c2ccco2)C(Cl)(Cl)Cl)c1 (stereo not given) | 3.2µM* | 2% | -3%
O=C(O)CC(CC(=O)Nc1nncs1)c1ccccc1 (stereo not given) | 4% | 14% | -1%
Cc1cc(/C=C2\C(=N)N3N=C(C(C)C)SC3=NC2=O)c(C)n1Cc1ccccc1 | x | x | 18%
COc1ccccc1NC(=O)NC1CCCc2ccccc21 (stereo not given) | x | x | 5%
O=c1nc(Nc2ccccc2)sc2ccc([N+](=O)[O-])cc12 | -3% | 10µM* | -5%
COCCn1c(=O)cnc2cnc(N3CCN(C)CC3)nc21 | -14% | u | 1%
COc1cc(N)c(Cl)cc1C(=O)N[C@H]1CCN(CCCOc2ccc(F)cc2)C[C@@H]1OC | -3% | 29% | -4%
O=C(Cc1nnc(NC(=O)Nc2ccccc2)s1)Nc1ccccc1 | x | x | 1%
O=C(CSC1=NCCN1)Nc1ccccc1 | 0% | -4% | x
Cc1ccc(NC(=O)CSCc2cc(=O)n3cc(C)sc3n2)cc1 | x | x | 1%
Cc1ccc(NC(=O)CCCN2C(=O)/C(=C/C=C/c3ccccc3)SC2=S)cc1 | -7% | 32µM* | -1%
Cc1cccc(OCC(=O)Nc2ccc(N3CCCC3)cc2)c1C | u | 3.2µM* | -15%
O=C(N/N=C/c1ccncc1)c1cccc(NC(=O)c2ccc(Cl)cc2)c1 | 28µM* | -13% | 2%
COc1cccc(-c2csc(-c3c(N)c(C(=O)c4ccc5c(c4)OCO5)n4ccccc34)n2)c1 | -2% | 3.2µM* | x
Oc1ccc(N=Cc2ccc(OCc3ccccc3)cc2)cc1 | x | x | 20µM*
CCCCOc1ccccc1C1CC(=O)Nc2ccc3ccccc3c21 (stereo not given) | -11% | -27% | x
CCNc1sc(C(=O)c2cccs2)c(N)c1-c1nc2ccccc2s1 | 3% | 7.9µM* | -16%
O=C(N=Nc1c(O)n(Cc2ccccc2)c2ccccc12)c1ccc(O)cc1 | -3% | u | -10%
COc1ccccc1[C@H]1C(c2cccc(C)c2)=NN(c2ccccc2)[C@@H]1CO | 3% | 18µM* | -11%[89.2 µM]
CCOC(=O)c1cccc(NC(=O)CCC(=O)N2CC(C)Oc3ccc(C)cc32)c1 (stereo not given) | -4% | -1% | x
CCc1ccc(NCc2cc3cc4c(cc3n(CC(=O)Nc3ccc(C)cc3)c2=O)OCO4)cc1 | -3% | -22% | x
COc1ccc(S(=O)(=O)Nc2ccc3oc4c(c3c2)CCCC4)cc1 | -11% | u | x
Cc1cc(/C=C2/C(=O)NN(c3ccccc3)C2=O)c(C)n1-c1cccc(O)c1 | -14% | 25µM* | -4%
SMILES | Cruzain inh Det | Cruzain inh noDet | Giardia FBPA inh
c1ccc(C(c2cccc3c2ccc2ccccc23)[C@H](c2ccccc2)c2cccc3c2ccc2ccccc23)cc1 (stereo not given in full) | 2% | 4µM* | x
O=C(N/N=C\c1ccc(-c2ccc([N+](=O)[O-])cc2)o1)c1ccc2c(c1)OCO2 | -1% | 7.9µM* | 2%
Cc1oc(C)c2c(=O)cc(-c3ccc4c(c3)OCO4)cc(OC(=O)c3ccccc3Br)c12 | -9% | 16µM* | x
CCCC1(c2ccccc2)NC(=O)N(CC(=O)Nc2cc(C)on2)C1=O (stereo not given) | x | x | 8%
COc1ccc(C2Nc3ccccc3C(=O)N2Cc2ccco2)cc1COc1ccc(F)cc1 (stereo not given) | -9% | 25µM* | -7%
CCCC[C@H]1CCCO[C@@](C(=O)NCc2ccc(C)o2)(C(F)(F)F)C1 | x | x | -4%
Cc1ccc(NC(=O)Nc2nnc(SCC(=O)N(C(C)C)C(C)C)s2)cc1 | 1% | -6% | x
CC1CCC2C(=O)OC(CN3C(=O)c4ccccc4C3=O)CN2C1c1ccc(Br)cc1 (stereo not given) | x | x | 0%[12.9 µM]
Cc1nnc(SCc2cc(=O)c3ccccc3[nH]2)s1 | -2% | -16% | x
N#Cc1nc(Cc2cccc3ccccc23)oc1N1CCN(c2ccccc2)CC1 | 1% | 7.9µM* | 3%
O=C(NCCc1c[nH]c2ccccc12)c1ccccc1O | x | x | -9%
COc1ccccc1N1CCN(C(=O)C(F)F)CC1 | 3% | -8% | 1%
CC(=O)c1ccc(NC(=S)Nc2cccc3cnccc23)cc1 | x | x | 2µM*
Cc1ccc(S(=O)(=O)N[C@@H](CCc2ccccc2)CC(=O)C(C)(C)C)cc1 | x | x | -3%[12.9 µM]
Cc1ccc(C(=O)CSc2nc3cc(S(=O)(=O)N4CCOCC4)ccc3o2)cc1 | 1% | 12% | 1%
Cc1ccc(C2=C(Cl)C(=O)C(c3ccc(C)cc3)=C(Cl)C2=O)cc1 | 3% | 1% | x
Cc1ccc(CNc2cc(C)nc3nc(-c4cccc(C)c4)nn23)cc1 | -8% | -2% | x
CNC(=S)N/N=C/c1cccc(OCc2ccccc2F)c1 | -10% | u | -12%
OC[C@@H]1CCC[C@H](n2cnc3c(=S)nc[nH]c32)O1 | 5% | -1% | x
COc1ccc(/C=N/NC(=O)c2[nH]c3ccc(Br)cc3c2-c2ccccc2)cc1 | 1% | u | 5%
CCOC(=O)N1CCN(CC(=O)Nc2ccc(C)c(Br)c2)CC1 | 1% | 19% | u
N#CC(C(=O)Nc1ccccc1)=C1Nc2ccccc2N1 | -4% | -8% | -15%
Cc1ccc(-n2ncc3c(NCCC4=CCCCC4)ncnc32)cc1 | 1% | -17% | x
CC(C)CCn1c(=O)c2sccc2n2c(CCCC(=O)Nc3ccc(C(C)C)cc3)nnc12 | 0% | -12% | x
COc1ccccc1Nc1nc(-c2sc(NC(=O)C(C)(C)C)nc2C)cs1 | -2% | -4% | -6%
SMILES | Cruzain inh Det | Cruzain inh noDet | Giardia FBPA inh
C/C(CCC(=O)OC[C@@H]1O[C@H](C#Cc2ccccc2)C=C[C@@H]1Oc1ccc(C)cc1)=N/OC[C@@H](C)[C@H](OCc1ccccc1)C(C)C | x | x | 1%[12.9 µM]
Cc1cc2oc3c(c(=O)c2cc1C)C(c1cccc(Br)c1)N(Cc1ccco1)C3=O (stereo not given) | -3% | u | 2%
Cc1ccc(-n2c(SCC(=O)NCc3ccc(F)cc3)nc3c([nH]c4ccccc43)c2=O)cc1 | -4% | 16µM* | x
NC(=O)c1cc[n+](CC2=C(C(=O)O)N3C(=O)C(NC(=O)C(c4ccccc4)S(=O)(=O)[O-])C3SC2)cc1 (stereo not given) | 3% | 2% | -21%
Clc1nc2ccccc2cc1/C=N/Nc1nc2ccccc2[nH]1 | 28µM* | u | 5%
Cc1cccc(CN2C(=O)c3ccccc3Sc3ccc(C(=O)NCCc4ccccc4)cc32)c1 | 1% | u | x
Cc1ccc(NC(=O)COC(=O)CNC(=O)c2ccc(Br)cc2)c(C)c1 | 14µM* | 16µM* | 5%
CCN(c1ccccc1)S(=O)(=O)c1ccc(Cl)c(NC(=O)COC(=O)c2cccc(OC)c2O)c1 | -4% | u | -2%
Cc1ccc(NC(=O)CSC2=Nc3ccccc3C3=NC(Cc4ccccc4)C(=O)N23)cc1C (stereo not given) | -6% | -21% | x
COc1ccc(NC(=O)Nc2cccc(OCc3cc(=O)n4cccc(C)c4n3)c2)c(OC)c1 | 0% | u | x
COc1ccccc1-c1ccc(/C=C2/C=C(CC(C)C)OC2=O)o1 | -24% | 32µM* | -9%
c1ccc(-c2nc(CSc3nnnn3-c3ccccc3)cs2)cc1 | -1% | -2% | 6%
Cc1ccc(C2CC(=O)N(Cc3ccc(F)cc3)c3c2c(C)nn3-c2nc(C)cc(C)n2)cc1 (stereo not given) | -5% | u | x
CC(C)C[C@H](NC(=O)[C@@H](Cc1c[nH]c2ccccc12)NC(=O)[C@H](Cc1ccc(O)cc1)NC(=O)[C@H](CO)NC(=O)[C@H](Cc1c[nH]c2ccccc12)NC(=O)[C@H](Cc1cnc[nH]1)NC(=O)[C@@H]1CCC(=O)N1)C(=O)N[C@@H](CCCN=C(N)N)C(=O)N1CCC[C@H]1C(=O)NCC(N)=O | x | x | 4%
CCN(CC)CCNc1ncnc2c1[nH]c1ccc(OC)cc12 | 4% | u | 6%
